Holding throughout (assay): PBM; 200 nM protein, PBS
Common to all, as to settings: dsDNA, one strand shown

For test [1], the target named is VAX1 (Homo sapiens, UniProt Q5SQQ9 86-172).
In test [2] the target is VAX1 (Homo sapiens, UniProt Q5SQQ9 86-172, T142I).
Test [3] deals with VAX1 (Homo sapiens, UniProt Q5SQQ9 86-172, K157R).
The target in test [4] is NKX3-2 (Homo sapiens, UniProt P78367 192-278, P234S).
The target in test [5] is NKX3-2 (Homo sapiens, UniProt P78367 192-278).

This is an account of results in paper PMC11006913.

Sequence of VAX1 (Homo sapiens, UniProt Q5SQQ9 86-172) (Q5SQQ9 86-172): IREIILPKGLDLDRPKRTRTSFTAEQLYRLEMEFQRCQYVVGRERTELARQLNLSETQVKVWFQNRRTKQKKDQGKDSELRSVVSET
Sequence of VAX1 (Homo sapiens, UniProt Q5SQQ9 86-172, K157R) (Q5SQQ9 86-172 K157R): as the sequence (Q5SQQ9 86-172) above, with K72R counted along it
Sequence of VAX1 (Homo sapiens, UniProt Q5SQQ9 86-172, T142I) (Q5SQQ9 86-172 T142I): as the sequence (Q5SQQ9 86-172) above, with T57I counted along it
Sequence of NKX3-2 (Homo sapiens, UniProt P78367 192-278, P234S) (P78367 192-278 P234S): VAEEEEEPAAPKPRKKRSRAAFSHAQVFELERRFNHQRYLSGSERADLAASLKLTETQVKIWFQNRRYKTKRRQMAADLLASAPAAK
Sequence of NKX3-2 (Homo sapiens, UniProt P78367 192-278) (P78367 192-278): as the sequence (P78367 192-278 P234S) above, with S43P counted along it

As to CTTCATCA, the binding signal is 9.74 upbm affinity estimate (log intensity, higher = more binding, comparable within an allelic series) in test [1]; 9.33 upbm affinity estimate (log intensity, higher = more binding, comparable within an allelic series) in test [2]; 9.51 upbm affinity estimate (log intensity, higher = more binding, comparable within an allelic series) in test [3].

Turning to AATATTGG, the binding signal in test [1] is 9.86 upbm affinity estimate (log intensity, higher = more binding, comparable within an allelic series); in test [2], 9.41 upbm affinity estimate (log intensity, higher = more binding, comparable within an allelic series); in test [3], 9.62 upbm affinity estimate (log intensity, higher = more binding, comparable within an allelic series).

Regarding AGGGTCAG, the binding signal was 7.22 upbm affinity estimate (log intensity, higher = more binding, comparable within an allelic series) in test [1]; 7.35 upbm affinity estimate (log intensity, higher = more binding, comparable within an allelic series) in test [2]; 7.25 upbm affinity estimate (log intensity, higher = more binding, comparable within an allelic series) in test [3].

For the sequence CGTAATGA, the binding signal is 12.7 upbm affinity estimate (log intensity, higher = more binding, comparable within an allelic series) in test [1]; 12.2 upbm affinity estimate (log intensity, higher = more binding, comparable within an allelic series) in test [2]; 12.2 upbm affinity estimate (log intensity, higher = more binding, comparable within an allelic series) in test [3].

With AAGGTCAT, the binding signal in test [1] is 9.64 upbm affinity estimate (log intensity, higher = more binding, comparable within an allelic series); in test [2], 9.26 upbm affinity estimate (log intensity, higher = more binding, comparable within an allelic series); in test [3] it was 9.4 upbm affinity estimate (log intensity, higher = more binding, comparable within an allelic series).

On to CGGCAAGA, for which the binding signal in test [1] is 7.12 upbm affinity estimate (log intensity, higher = more binding, comparable within an allelic series); in test [2], 7.22 upbm affinity estimate (log intensity, higher = more binding, comparable within an allelic series); in test [3], 7.11 upbm affinity estimate (log intensity, higher = more binding, comparable within an allelic series).

As to CAGCCGTA, the binding signal in test [1] is 7.32 upbm affinity estimate (log intensity, higher = more binding, comparable within an allelic series); in test [2], 7.28 upbm affinity estimate (log intensity, higher = more binding, comparable within an allelic series); in test [3], 7.24 upbm affinity estimate (log intensity, higher = more binding, comparable within an allelic series).

For ATAACGTG, the binding signal in test [1] is 9.01 upbm affinity estimate (log intensity, higher = more binding, comparable within an allelic series); in test [2] it was 8.66 upbm affinity estimate (log intensity, higher = more binding, comparable within an allelic series); in test [3], 8.79 upbm affinity estimate (log intensity, higher = more binding, comparable within an allelic series).

As to AGGGCCCT, the binding signal in test [1] is 7.2 upbm affinity estimate (log intensity, higher = more binding, comparable within an allelic series); in test [2], 7.19 upbm affinity estimate (log intensity, higher = more binding, comparable within an allelic series); in test [3], 7.36 upbm affinity estimate (log intensity, higher = more binding, comparable within an allelic series).

On to AGTCAGGG, for which the binding signal in test [1] is 7.19 upbm affinity estimate (log intensity, higher = more binding, comparable within an allelic series); in test [2], 7.36 upbm affinity estimate (log intensity, higher = more binding, comparable within an allelic series); in test [3], 7.15 upbm affinity estimate (log intensity, higher = more binding, comparable within an allelic series).

For GCGGAGAC, the binding signal in test [1] is 7.14 upbm affinity estimate (log intensity, higher = more binding, comparable within an allelic series); in test [2] it was 7.32 upbm affinity estimate (log intensity, higher = more binding, comparable within an allelic series); in test [3], 7.29 upbm affinity estimate (log intensity, higher = more binding, comparable within an allelic series).

Take CGCCGCTC: the binding signal in test [1] is 7.19 upbm affinity estimate (log intensity, higher = more binding, comparable within an allelic series); in test [2], 7.18 upbm affinity estimate (log intensity, higher = more binding, comparable within an allelic series); in test [3], 7.31 upbm affinity estimate (log intensity, higher = more binding, comparable within an allelic series).

For the sequence GTCGAGCA, the binding signal is 7.29 upbm affinity estimate (log intensity, higher = more binding, comparable within an allelic series) in test [1]; 7.31 upbm affinity estimate (log intensity, higher = more binding, comparable within an allelic series) in test [2]; 7.41 upbm affinity estimate (log intensity, higher = more binding, comparable within an allelic series) in test [3].

Consider ACCCTCGC, for which the binding signal in test [1] was 7.12 upbm affinity estimate (log intensity, higher = more binding, comparable within an allelic series); in test [2], 7.19 upbm affinity estimate (log intensity, higher = more binding, comparable within an allelic series); in test [3] it was 7.13 upbm affinity estimate (log intensity, higher = more binding, comparable within an allelic series).

Turning to ATTTCTAG, the binding signal in test [1] was 9.13 upbm affinity estimate (log intensity, higher = more binding, comparable within an allelic series); in test [2] it was 8.86 upbm affinity estimate (log intensity, higher = more binding, comparable within an allelic series).

Turning to CAATCTAG, the binding signal is 9.1 upbm affinity estimate (log intensity, higher = more binding, comparable within an allelic series) in test [1]; 8.87 upbm affinity estimate (log intensity, higher = more binding, comparable within an allelic series) in test [2]; 8.9 upbm affinity estimate (log intensity, higher = more binding, comparable within an allelic series) in test [3].

Take ATATTACC: the binding signal in test [1] was 11.5 upbm affinity estimate (log intensity, higher = more binding, comparable within an allelic series); in test [2], 11.2 upbm affinity estimate (log intensity, higher = more binding, comparable within an allelic series); in test [3] it was 11.4 upbm affinity estimate (log intensity, higher = more binding, comparable within an allelic series).

As for CGTTGGGC, the binding signal in test [1] was 7.21 upbm affinity estimate (log intensity, higher = more binding, comparable within an allelic series); in test [2], 7.31 upbm affinity estimate (log intensity, higher = more binding, comparable within an allelic series); in test [3] it was 7.23 upbm affinity estimate (log intensity, higher = more binding, comparable within an allelic series).

For the sequence AAGTAGCT, the binding signal was 9.67 upbm affinity estimate (log intensity, higher = more binding, comparable within an allelic series) in test [1]; 9.41 upbm affinity estimate (log intensity, higher = more binding, comparable within an allelic series) in test [2]; 11.8 upbm affinity estimate (log intensity, higher = more binding, comparable within an allelic series) in test [4]; 9.35 upbm affinity estimate (log intensity, higher = more binding, comparable within an allelic series) in test [3]; 11.9 upbm affinity estimate (log intensity, higher = more binding, comparable within an allelic series) in test [5].

On to CCAATCTA, for which the binding signal was 9.3 upbm affinity estimate (log intensity, higher = more binding, comparable within an allelic series) in test [1]; 8.82 upbm affinity estimate (log intensity, higher = more binding, comparable within an allelic series) in test [2]; 9.11 upbm affinity estimate (log intensity, higher = more binding, comparable within an allelic series) in test [3].

Consider ACGCATAA, for which the binding signal in test [1] was 9.35 upbm affinity estimate (log intensity, higher = more binding, comparable within an allelic series); in test [2], 8.83 upbm affinity estimate (log intensity, higher = more binding, comparable within an allelic series); in test [3] it was 8.87 upbm affinity estimate (log intensity, higher = more binding, comparable within an allelic series).

On to AAATTAGC, for which the binding signal in test [1] was 11.9 upbm affinity estimate (log intensity, higher = more binding, comparable within an allelic series); in test [2], 11.5 upbm affinity estimate (log intensity, higher = more binding, comparable within an allelic series); in test [3], 11.6 upbm affinity estimate (log intensity, higher = more binding, comparable within an allelic series).

CAACGCGG: the binding signal is 7.3 upbm affinity estimate (log intensity, higher = more binding, comparable within an allelic series) in test [1]; 7.21 upbm affinity estimate (log intensity, higher = more binding, comparable within an allelic series) in test [2]; 7.43 upbm affinity estimate (log intensity, higher = more binding, comparable within an allelic series) in test [3].

Regarding AGCCATTA, the binding signal in test [1] is 11.7 upbm affinity estimate (log intensity, higher = more binding, comparable within an allelic series); in test [2], 11.3 upbm affinity estimate (log intensity, higher = more binding, comparable within an allelic series); in test [3], 11.2 upbm affinity estimate (log intensity, higher = more binding, comparable within an allelic series).

In the case of CCTTCGCC, the binding signal in test [1] was 7.18 upbm affinity estimate (log intensity, higher = more binding, comparable within an allelic series); in test [2], 7.38 upbm affinity estimate (log intensity, higher = more binding, comparable within an allelic series); in test [3] it was 7.16 upbm affinity estimate (log intensity, higher = more binding, comparable within an allelic series).

For CGACTCCG, the binding signal in test [1] was 6.81 upbm affinity estimate (log intensity, higher = more binding, comparable within an allelic series); in test [2], 7.11 upbm affinity estimate (log intensity, higher = more binding, comparable within an allelic series); in test [3], 7.09 upbm affinity estimate (log intensity, higher = more binding, comparable within an allelic series).

As to AGGCGGGA, the binding signal in test [1] is 6.99 upbm affinity estimate (log intensity, higher = more binding, comparable within an allelic series); in test [2] it was 7.2 upbm affinity estimate (log intensity, higher = more binding, comparable within an allelic series); in test [3], 7.24 upbm affinity estimate (log intensity, higher = more binding, comparable within an allelic series).
